Source: the OligoGym collection
Also: reference of the scale not given here.

What follows are sequences tested against C17orf89 (assay: pooled miR-30 sensor sort-seq; sequence = guide strand). Settings: shRNA.
TCTTCTTGGCCGCAGCGGCGAA showed a sensor-assay potency score (higher = more potent) of -1.65.
In the case of TCGCACGCGGCCCCACACCGCT, the sensor-assay potency score (higher = more potent) is reported as -1.58.
In the case of TCCCGCGCGCAGAAGTCCTTAC, the sensor-assay potency score (higher = more potent) is reported as -1.42.
AGGCCTGCACGCACCTGCCGTA was tested, and the sensor-assay potency score (higher = more potent) was -1.48.
TTACTCAGGCGGCCGCCCGGGG gave a sensor-assay potency score (higher = more potent) of -1.34.
CAGAAGTCCTTACTCAGGCGGC was tested, and the sensor-assay potency score (higher = more potent) was -1.6.
For TTCTTGGCCGCAGCGGCGAAGC, the sensor-assay potency score (higher = more potent) was -1.54.
AGGGCCTCGAACTCCCGCGCGC was tested, and the sensor-assay potency score (higher = more potent) was -1.88.
TACGCCGCGGCCTCGGCCCCGC was tested, and the sensor-assay potency score (higher = more potent) was -1.68.
TCGAACTCCCGCGCGCAGAAGT showed a sensor-assay potency score (higher = more potent) of -1.83.
Work on AAGTCCTTACTCAGGCGGCCGC yielded a sensor-assay potency score (higher = more potent) of -1.52.
TTGGCCGCAGCGGCGAAGCAGC gave a sensor-assay potency score (higher = more potent) of -1.67.

What follows are sequences tested against C18orf34 in the same assay as above. Settings: shRNA.
Sequence TACACTGTTATCTGAACTGTGT has a sensor-assay potency score (higher = more potent) of 0.065.
Work on TTGTCTTACTTTTAGTTGCTTC yielded a sensor-assay potency score (higher = more potent) of -0.608.
Sequence TTCATCTTCTAGTTGAAGCAGA has a sensor-assay potency score (higher = more potent) of -0.375.
TATTCTTTCTTGATCTCTGTTG was tested, and the sensor-assay potency score (higher = more potent) was -0.0146.
Work on TTCTTCATTAACTTTTCTGTGT yielded a sensor-assay potency score (higher = more potent) of 0.0915.
TTTTGTTGACACAAGGTGCTGG showed a sensor-assay potency score (higher = more potent) of 0.854.
With TTTCATCTCTCTTTTCTCCTGG the sensor-assay potency score (higher = more potent) was 0.616.
In the case of TAATTCTATAACATCACTCAAA, the sensor-assay potency score (higher = more potent) is reported as -0.981.
TTGAAGTTCCTGATTCTGCTTA gave a sensor-assay potency score (higher = more potent) of 0.774.
TAGTTTTTTCTGAAGCACCATT gave a sensor-assay potency score (higher = more potent) of -0.995.
TTTTTTATTGTCTTCCGTCAGT was tested, and the sensor-assay potency score (higher = more potent) was -0.408.
Work on TTGTCGAGACTTCTGATTCTTT yielded a sensor-assay potency score (higher = more potent) of -0.716.

These sequences were tested against C18orf56 in the same assay as above. Settings: shRNA.
For TATTTTGATCATTGCTGCCTTT, the sensor-assay potency score (higher = more potent) was -0.437.
TTAGTATTTTGATCATTGCTGC was tested, and the sensor-assay potency score (higher = more potent) was -0.0513.
Sequence TAGAATTATCTCTTCATCTGGG has a sensor-assay potency score (higher = more potent) of 0.794.
ACACACAGCAGCGACAGCCGGG gave a sensor-assay potency score (higher = more potent) of -1.
TTAGGGACGTGACTGGCGCGGG gave a sensor-assay potency score (higher = more potent) of -1.11.
For TCTAATGCATCCTATATCCAGT, the sensor-assay potency score (higher = more potent) was -0.446.
Work on TTTAGTCCTAACCTCAATCCTG yielded a sensor-assay potency score (higher = more potent) of -0.687.
Sequence TCGGTATTCGGCATGCAGGCGC has a sensor-assay potency score (higher = more potent) of -0.876.
With TAGTCCTAACCTCAATCCTGCC the sensor-assay potency score (higher = more potent) was -1.52.
ATGCAGGCGCGCTACAGCCTGA gave a sensor-assay potency score (higher = more potent) of -1.57.
Sequence TATCTCTTCATCTGGGACCTGG has a sensor-assay potency score (higher = more potent) of -0.00491.
TTAGTCCTAACCTCAATCCTGC was tested, and the sensor-assay potency score (higher = more potent) was -0.842.

The sequences below were run against C19orf26 in the same assay as above. Settings: shRNA.
With TTGTCCAGGTAGGTGGTGGTGG the sensor-assay potency score (higher = more potent) was -0.893.
TTCGGTCTCCGCATCCTGGCAC gave a sensor-assay potency score (higher = more potent) of -0.126.
Work on TTGACCTTGAAATAGGGGCTGG yielded a sensor-assay potency score (higher = more potent) of -0.605.
